# Assay results reported in PubChem BioAssay AID1159580 (chemical genetic matrix, 2015).
# “And” between values parts separate entries of the source, which are not always exact repeats. Equal entries are not always repeated. Among all 5,500 compounds or so, about 2,000 (36%) were called active. Roughly 18% stayed inconclusive and do not appear here. No stated cut-off is given here; in the data, active means normalized growth mostly below about 0.91 (no sharp cut-off); inconclusive means no clear call, values can overlap the other calls; inactive means mostly above about 0.92. This is one part of the list. Where a structure was tested more than once in an assay, its records may differ in their call.
# Experiment: chemical genetic growth profiling, strain panel (AID 1159580);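 further: tested at 20 µM; growth read once vehicle control cultures reached saturation at 30 °C; 1 = growth at the plate median or of vehicle wells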
# Details: growth OD
smiles,measurement,setting,value
CN1CCN(CCCN2c3ccccc3Sc3ccc(Cl)cc32)CC1,normalized growth,"S. cerevisiae deletion strains, locus YKL009W, strain mrt4, stronger effect = lower value",0.936 (inactive)
same,normalized growth,"S. cerevisiae deletion strains, locus YKL068W, stronger effect = lower value",0.989 (inactive)
same,normalized growth,"S. cerevisiae deletion strains, locus YKL085W, strain MDH1 (second series), stronger effect = lower value",0.979 (inactive)
same,normalized growth,"S. cerevisiae deletion strains, locus YKL085W, strain MDH1, stronger effect = lower value",0.979 (inactive)
same,normalized growth,"S. cerevisiae deletion strains, locus YKL160W, strain elf1, stronger effect = lower value",0.974 (inactive)
same,normalized growth,"S. cerevisiae deletion strains, locus YKL190W, strain CNB1, stronger effect = lower value",0.124 (active)
same,normalized growth,"S. cerevisiae deletion strains, locus YKR001C, strain vps1, stronger effect = lower value",0.0709 (active)
same,normalized growth,"S. cerevisiae deletion strains, locus YKR026C, strain gcn3, stronger effect = lower value",0.976 (inactive)
same,normalized growth,"S. cerevisiae deletion strains, locus YKR091W, strain srl3, stronger effect = lower value",0.982 (inactive)
same,normalized growth,"S. cerevisiae deletion strains, locus YLL001W, strain dnm1, stronger effect = lower value",0.959 (inactive)
same,normalized growth,"S. cerevisiae deletion strains, locus YLL026W, stronger effect = lower value",0.898 (active)
same,normalized growth,"S. cerevisiae deletion strains, locus YLL041C, strain sdh2, stronger effect = lower value",0.943 (inactive)
same,normalized growth,"S. cerevisiae deletion strains, locus YLR027C, strain aat2, stronger effect = lower value",0.843 (active)
same,normalized growth,"S. cerevisiae deletion strains, locus YLR039C, strain RIC1, stronger effect = lower value",1.18 (inactive)
same,normalized growth,"S. cerevisiae deletion strains, locus YLR058C, strain SHM2, stronger effect = lower value",0.963 (inactive)
same,normalized growth,"S. cerevisiae deletion strains, locus YLR102C, strain apc9, stronger effect = lower value",1.01 (inactive)
same,normalized growth,"S. cerevisiae deletion strains, locus YLR113W, strain HOG1, stronger effect = lower value",0.966 (inactive)
same,normalized growth,"S. cerevisiae deletion strains, locus YLR221C, strain rsa3, stronger effect = lower value",0.885 (active)
same,normalized growth,"S. cerevisiae deletion strains, locus YLR258W, strain gsy2, stronger effect = lower value",0.943 (inactive)
same,normalized growth,"S. cerevisiae deletion strains, locus YLR262C, strain YPT6 (second series), stronger effect = lower value",1.06 (inactive)
same,normalized growth,"S. cerevisiae deletion strains, locus YLR262C, strain YPT6, stronger effect = lower value",0.689 (inactive)
same,normalized growth,"S. cerevisiae deletion strains, locus YLR268W, strain sec22, stronger effect = lower value",0.935 (inactive)
same,normalized growth,"S. cerevisiae deletion strains, locus YLR320W, strain mms22, stronger effect = lower value",0.866 (active)
same,normalized growth,"S. cerevisiae deletion strains, locus YLR330W, strain CHS5, stronger effect = lower value",0.892 (active)
same,normalized growth,"S. cerevisiae deletion strains, locus YLR342W, strain FKS1 (second series), stronger effect = lower value",0.405 (active)
same,normalized growth,"S. cerevisiae deletion strains, locus YLR342W, strain FKS1, stronger effect = lower value",0.523 (active)
same,normalized growth,"S. cerevisiae deletion strains, locus YLR357W, strain rsc2, stronger effect = lower value",0.914 (inactive)
same,normalized growth,"S. cerevisiae deletion strains, locus YLR370C, strain arc18, stronger effect = lower value",0.953 (inactive)
same,normalized growth,"S. cerevisiae deletion strains, locus YLR371W, strain rom2, stronger effect = lower value",1.01 (inactive)
same,normalized growth,"S. cerevisiae deletion strains, locus YLR384C, strain iki3, stronger effect = lower value",0.987 (inactive)
same,normalized growth,"S. cerevisiae deletion strains, locus YLR418C, strain cdc73, stronger effect = lower value",0.25 (active)
same,normalized growth,"S. cerevisiae deletion strains, locus YML016C, strain PPZ1, stronger effect = lower value",0.986 (inactive)
same,normalized growth,"S. cerevisiae deletion strains, locus YML032C, strain rad52, stronger effect = lower value",0.909 (inactive)
same,normalized growth,"S. cerevisiae deletion strains, locus YML120C, strain ndi1, stronger effect = lower value",0.823 (active)
same,normalized growth,"S. cerevisiae deletion strains, locus YML124C, strain tub3, stronger effect = lower value",0.997 (inactive)
same,normalized growth,"S. cerevisiae deletion strains, locus YMR058W, strain fet3, stronger effect = lower value",0.742 (active)
same,normalized growth,"S. cerevisiae deletion strains, locus YMR078C, strain ctf18, stronger effect = lower value",1 (inactive)
same,normalized growth,"S. cerevisiae deletion strains, locus YMR125W, strain sto1, stronger effect = lower value",0.869 (active)
same,normalized growth,"S. cerevisiae deletion strains, locus YMR129W, stronger effect = lower value",0.966 (inactive)
same,normalized growth,"S. cerevisiae deletion strains, locus YMR205C, strain PFK2, stronger effect = lower value",0.943 (inactive)
same,normalized growth,"S. cerevisiae deletion strains, locus YMR223W, strain ubp8, stronger effect = lower value",0.784 (active)
same,normalized growth,"S. cerevisiae deletion strains, locus YMR231W, strain pep5, stronger effect = lower value",0.0744 (active)
same,normalized growth,"S. cerevisiae deletion strains, locus YMR263W, strain SAP30, stronger effect = lower value",0.717 (active)
same,normalized growth,"S. cerevisiae deletion strains, locus YMR307W, strain GAS1, stronger effect = lower value",0.151 (active) and 1.03 (inactive)
same,normalized growth,"S. cerevisiae deletion strains, locus YNL067W, strain RPL9B, stronger effect = lower value",0.724 (active)
same,normalized growth,"S. cerevisiae deletion strains, locus YNL071W, strain lat1, stronger effect = lower value",0.918 (inactive)
same,normalized growth,"S. cerevisiae deletion strains, locus YNL128W, strain TEP1, stronger effect = lower value",0.0843 (active) and 0.921 (inactive)
same,normalized growth,"S. cerevisiae deletion strains, locus YNL153C, strain GIM3, stronger effect = lower value",0.512 (active) and 0.943 (inactive)
same,normalized growth,"S. cerevisiae deletion strains, locus YNL175C, strain NOP13, stronger effect = lower value",0.983 (inactive)
same,normalized growth,"S. cerevisiae deletion strains, locus YNL183C, strain NPR1, stronger effect = lower value",0.987 (inactive)
same,normalized growth,"S. cerevisiae deletion strains, locus YNL197C, strain WHI3, stronger effect = lower value",0.975 (inactive)
same,normalized growth,"S. cerevisiae deletion strains, locus YNL209W, strain ssb2, stronger effect = lower value",0.652 (active)
same,normalized growth,"S. cerevisiae deletion strains, locus YNL224C, strain SQS1, stronger effect = lower value",1 (inactive)
same,normalized growth,"S. cerevisiae deletion strains, locus YNL233W, strain BNI4, stronger effect = lower value",0.635 (active)
same,normalized growth,"S. cerevisiae deletion strains, locus YNL248C, strain rpa49, stronger effect = lower value",0.913 (inactive)
same,normalized growth,"S. cerevisiae deletion strains, locus YNL250W, strain rad50, stronger effect = lower value",0.983 (inactive)
same,normalized growth,"S. cerevisiae deletion strains, locus YNL271C, strain bni1, stronger effect = lower value",0.994 (inactive)
same,normalized growth,"S. cerevisiae deletion strains, locus YNL298W, strain CLA4, stronger effect = lower value",0.937 (inactive)
same,normalized growth,"S. cerevisiae deletion strains, locus YNL307C, strain MCK1, stronger effect = lower value",0.777 (active)
same,normalized growth,"S. cerevisiae deletion strains, locus YNL322C, strain KRE1 (second series), stronger effect = lower value",0.995 (inactive)
same,normalized growth,"S. cerevisiae deletion strains, locus YNL322C, strain KRE1, stronger effect = lower value",0.0727 (active)
same,normalized growth,"S. cerevisiae deletion strains, locus YNR049C, strain mso1, stronger effect = lower value",0.986 (inactive)
same,normalized growth,"S. cerevisiae deletion strains, locus YNR052C, strain pop2, stronger effect = lower value",0.732 (active)
same,normalized growth,"S. cerevisiae deletion strains, locus YOL006C, strain TOP1, stronger effect = lower value",0.427 (active)
same,normalized growth,"S. cerevisiae deletion strains, locus YOL012C, strain htz1",0.226 (inactive)
same,normalized growth,"S. cerevisiae deletion strains, locus YOL147C, strain pex11, stronger effect = lower value",0.938 (inactive)
same,normalized growth,"S. cerevisiae deletion strains, locus YOR001W, strain rrp6, stronger effect = lower value",0.864 (active)
same,normalized growth,"S. cerevisiae deletion strains, locus YOR061W, strain CKA2, stronger effect = lower value",0.913 (inactive)
same,normalized growth,"S. cerevisiae deletion strains, locus YOR069W, strain VPS5, stronger effect = lower value",0.996 (inactive)
same,normalized growth,"S. cerevisiae deletion strains, locus YOR070C, strain gyp1, stronger effect = lower value",0.347 (active)
same,normalized growth,"S. cerevisiae deletion strains, locus YOR080W, strain dia2, stronger effect = lower value",1 (inactive)
same,normalized growth,"S. cerevisiae deletion strains, locus YOR083W, strain WHI5 (second series), stronger effect = lower value",0.652 (active)
same,normalized growth,"S. cerevisiae deletion strains, locus YOR083W, strain WHI5, stronger effect = lower value",0.669 (active)
same,normalized growth,"S. cerevisiae deletion strains, locus YOR106W, strain vam3, stronger effect = lower value",0.161 (active)
same,normalized growth,"S. cerevisiae deletion strains, locus YOR136W, strain idh2, stronger effect = lower value",0.925 (inactive)
same,normalized growth,"S. cerevisiae deletion strains, locus YOR144C, strain elg1, stronger effect = lower value",1 (inactive)
same,normalized growth,"S. cerevisiae deletion strains, locus YOR184W, strain ser1, stronger effect = lower value",0.248 (active)
same,normalized growth,"S. cerevisiae deletion strains, locus YOR231W, strain MKK1, stronger effect = lower value",0.968 (inactive)
same,normalized growth,"S. cerevisiae deletion strains, locus YOR265W, strain rbl2, stronger effect = lower value",0.91 (active)
same,normalized growth,"S. cerevisiae deletion strains, locus YOR270C, strain vph1, stronger effect = lower value",0.673 (active)
same,normalized growth,"S. cerevisiae deletion strains, locus YOR290C, strain snf2, stronger effect = lower value",0.913 (inactive)
same,normalized growth,"S. cerevisiae deletion strains, locus YOR316C, strain cot1, stronger effect = lower value",1.01 (inactive)
same,normalized growth,"S. cerevisiae deletion strains, locus YPL051W, strain arl3, stronger effect = lower value",0.778 (active)
same,normalized growth,"S. cerevisiae deletion strains, locus YPL055C, strain LGE1, stronger effect = lower value",0.101 (active) and 1.03 (inactive)
same,normalized growth,"S. cerevisiae deletion strains, locus YPL078C, strain atp4, stronger effect = lower value",0.92 (inactive)
same,normalized growth,"S. cerevisiae deletion strains, locus YPL106C, strain sse1, stronger effect = lower value",0.999 (inactive)
same,normalized growth,"S. cerevisiae deletion strains, locus YPL240C, strain hsp82, stronger effect = lower value",0.983 (inactive)
same,normalized growth,"S. cerevisiae deletion strains, locus YPL241C, strain CIN2, stronger effect = lower value",0.484 (active)
same,normalized growth,"S. cerevisiae deletion strains, locus YPL256C, strain CLN2, stronger effect = lower value",0.978 (inactive)
same,normalized growth,"S. cerevisiae deletion strains, locus YPR119W, strain clb2, stronger effect = lower value",1.01 (inactive)
same,normalized growth,"S. cerevisiae deletion strains, locus YPR141C, strain kar3, stronger effect = lower value",0.999 (inactive)
same,normalized growth,"S. cerevisiae deletion strains, locus YPR163C, strain tif3, stronger effect = lower value",0.148 (active)
same,normalized growth,"S. cerevisiae deletion strains, locus YPR167C, strain met16, stronger effect = lower value",0.979 (inactive)
same,normalized growth,"S. cerevisiae deletion strains, strain wtn01, stronger effect = lower value",0.355 (active)
same,normalized growth,"S. cerevisiae strains, strain wild type, stronger effect = lower value",0.0575 (active)
